TcdB GH inh = TcdB glycohydrolase inhibition; inhibition, % at 9.99 µM; P18177; AID 652162; 350,000 compounds, 0.24% hits; TcdB glycohydrolase enzymatic assay, plate reader; in the data active means inhibition above about 10%
Target sequence (P18177 whole entry, looked up): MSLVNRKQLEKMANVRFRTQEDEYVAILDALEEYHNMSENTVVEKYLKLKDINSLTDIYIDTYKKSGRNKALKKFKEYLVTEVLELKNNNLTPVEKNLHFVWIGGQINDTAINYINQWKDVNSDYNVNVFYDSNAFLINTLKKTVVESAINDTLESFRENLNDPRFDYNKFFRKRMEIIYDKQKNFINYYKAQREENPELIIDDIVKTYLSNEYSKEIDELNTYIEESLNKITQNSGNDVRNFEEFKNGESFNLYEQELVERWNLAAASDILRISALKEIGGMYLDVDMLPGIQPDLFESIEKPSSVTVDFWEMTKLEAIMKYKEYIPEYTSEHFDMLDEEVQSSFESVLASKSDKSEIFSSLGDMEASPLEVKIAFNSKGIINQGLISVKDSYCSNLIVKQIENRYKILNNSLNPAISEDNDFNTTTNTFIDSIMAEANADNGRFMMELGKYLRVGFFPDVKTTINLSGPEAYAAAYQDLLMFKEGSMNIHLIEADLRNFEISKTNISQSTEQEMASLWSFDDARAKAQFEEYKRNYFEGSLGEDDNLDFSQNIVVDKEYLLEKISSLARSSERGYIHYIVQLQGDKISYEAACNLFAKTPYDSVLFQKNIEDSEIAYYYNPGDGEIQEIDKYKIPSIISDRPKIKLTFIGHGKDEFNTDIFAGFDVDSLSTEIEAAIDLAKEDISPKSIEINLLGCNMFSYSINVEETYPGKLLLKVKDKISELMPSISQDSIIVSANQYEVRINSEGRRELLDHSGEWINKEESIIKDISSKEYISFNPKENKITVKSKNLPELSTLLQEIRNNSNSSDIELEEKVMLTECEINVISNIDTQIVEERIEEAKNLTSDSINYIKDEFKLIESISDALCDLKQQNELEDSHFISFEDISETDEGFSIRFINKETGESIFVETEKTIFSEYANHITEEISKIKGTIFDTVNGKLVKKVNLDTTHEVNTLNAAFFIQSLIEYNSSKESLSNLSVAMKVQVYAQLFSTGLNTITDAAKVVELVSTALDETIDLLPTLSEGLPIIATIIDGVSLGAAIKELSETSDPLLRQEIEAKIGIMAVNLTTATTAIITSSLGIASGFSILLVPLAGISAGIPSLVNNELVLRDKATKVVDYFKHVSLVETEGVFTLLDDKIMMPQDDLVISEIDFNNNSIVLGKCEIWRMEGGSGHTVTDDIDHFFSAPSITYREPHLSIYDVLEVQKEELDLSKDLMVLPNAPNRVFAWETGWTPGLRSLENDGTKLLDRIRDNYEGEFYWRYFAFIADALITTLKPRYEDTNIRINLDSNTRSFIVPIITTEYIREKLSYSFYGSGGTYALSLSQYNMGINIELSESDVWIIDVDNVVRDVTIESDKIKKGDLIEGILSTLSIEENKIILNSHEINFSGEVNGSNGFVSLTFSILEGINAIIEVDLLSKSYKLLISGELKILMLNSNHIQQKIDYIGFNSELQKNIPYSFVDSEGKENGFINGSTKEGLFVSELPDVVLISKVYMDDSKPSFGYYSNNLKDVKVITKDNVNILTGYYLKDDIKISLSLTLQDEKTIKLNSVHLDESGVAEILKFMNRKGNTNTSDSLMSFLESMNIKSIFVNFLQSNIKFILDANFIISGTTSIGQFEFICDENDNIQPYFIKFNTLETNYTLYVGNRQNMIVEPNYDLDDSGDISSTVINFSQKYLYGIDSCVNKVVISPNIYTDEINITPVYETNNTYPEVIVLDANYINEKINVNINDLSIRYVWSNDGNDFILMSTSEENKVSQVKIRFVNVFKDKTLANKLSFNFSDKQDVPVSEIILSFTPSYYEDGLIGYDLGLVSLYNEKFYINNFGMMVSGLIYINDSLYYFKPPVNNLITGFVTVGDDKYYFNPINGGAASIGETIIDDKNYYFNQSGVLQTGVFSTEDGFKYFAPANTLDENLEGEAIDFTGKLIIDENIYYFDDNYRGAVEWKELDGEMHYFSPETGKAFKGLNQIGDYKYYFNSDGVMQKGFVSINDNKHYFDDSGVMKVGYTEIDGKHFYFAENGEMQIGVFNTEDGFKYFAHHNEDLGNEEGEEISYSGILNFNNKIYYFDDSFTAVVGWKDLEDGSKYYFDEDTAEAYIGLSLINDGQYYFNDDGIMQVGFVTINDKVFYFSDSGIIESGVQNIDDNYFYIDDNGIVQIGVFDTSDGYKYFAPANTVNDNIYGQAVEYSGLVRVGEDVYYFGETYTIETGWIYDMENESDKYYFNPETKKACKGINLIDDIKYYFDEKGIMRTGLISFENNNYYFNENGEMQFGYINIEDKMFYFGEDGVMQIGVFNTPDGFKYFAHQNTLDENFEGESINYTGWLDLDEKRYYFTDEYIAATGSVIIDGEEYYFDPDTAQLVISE
SSB-PriA inh = blocks PriA binding to SSB C-terminal tail | inhibition, % at 33 µM | 430,000 compounds, 0.6% hits | AlphaScreen SSBct-PriA binding, biotinylated peptide; in the data active means inhibition mostly above about 37%, no sharp cut-off; inactive means mostly below about 20%;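 further: plate controls were negative control peptide for no effect and reference peptide for full effect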
DUSP3 inh = DUSP3 (human) phosphatase inhibition | P51452 | recombinant VHR phosphatase, pNPP absorbance | inhibition, % at 13.3 µM | 290,000 compounds, 0.52% hits; in the data active means inhibition above about 50%
SARS 3CLpro inh-1 = SARS-CoV 3CLpro protease inhibition; P0C6X7; recombinant SARS-CoV 3CLpro, quenched FRET peptide cleavage; inhibition, % at 6 µM; 290,000 compounds, 0.14% hits; AID 1706; in the data active means inhibition above about 12%
Vc quorum ag = induces V. cholerae light production without autoinducers. 350,000 compounds, 0.16% hits. activation, % at 18.7 µM. AID 588436. V. cholerae BH1578 lux reporter, luminescence, 6 h; in the data active means activation mostly above about 9.7%, no sharp cut-off
CCHFV vOTU inh = blocks the CCHF virus ovarian tumor domain protease; inhibition, % at 11.5 µM; 370,000 compounds, 0.55% hits; CCHFV vOTU protease, Pep-AMC fluorescence; in the data active means inhibition above about 30%; further: 0% = vehicle wells with enzyme and 100% = no enzyme wells
SARS 3CLpro inh-2 = confirmation of SARS coronavirus 3C-like protease inhibitors; inhibition, % at 6 µM; shares compounds with SARS 3CLpro inh-1; 380 compounds, 36% hits; QFRET protease activity assay, 3CLpro; in the data active means inhibition above about 13%
* hit, by the source's call. Sampled rows, rich in hits. Any-hit rate of the full collection: about 1.3%.

What do the screens show for `Cc1ccc2[nH]c(=O)c(CN(CCc3ccccc3)Cc3nnnn3CC3CCCO3)cc2c1` (stereo unspecified)?
SSB-PriA inh: 5.1; DUSP3 inh: -4.4; SARS 3CLpro inh-1: 57.1*; Vc quorum ag: inactive; CCHFV vOTU inh: 15.0; SARS 3CLpro inh-2: 4.4

Results for CS(=O)(=O)c1ccccc1NC(=O)c1ccc(Cl)s1 ?
SSB-PriA inh: -14.0

Results for Cc1ccc(S(=O)(=O)Nc2ccc3c(c2)CCC(=O)N3)s1 ?
SSB-PriA inh: 2.0

Results for Cc1ccc(C2=NN(C(=O)CCl)C(c3ccco3)C2)o1 (stereo unspecified) ?
TcdB GH inh: 0.8; SSB-PriA inh: -15.0; DUSP3 inh: 39.0; SARS 3CLpro inh-1: 47.4*; Vc quorum ag: -0.2; CCHFV vOTU inh: 12.2; SARS 3CLpro inh-2: 60.8*

What do the screens show for `O=C1c2ccccc2C(=O)c2cc(N3CCCCC3)ccc21`?
TcdB GH inh: -1.3; SSB-PriA inh: -2.9; Vc quorum ag: inactive; CCHFV vOTU inh: -9.1

How did CC1(C)CC(=O)C=C(NCC(=O)O)C1 do in these assays?
TcdB GH inh: 0.8; SSB-PriA inh: -4.1; DUSP3 inh: 10.4; SARS 3CLpro inh-1: 0.6; Vc quorum ag: -5.0; CCHFV vOTU inh: 0.6

What do the screens show for `O=C(NCC1CCCN1c1ccccc1)c1c[nH]c2ccccc12` (stereo unspecified)?
SSB-PriA inh: 53.0*

How did Cc1ccccc1-c1nc(C#N)c(N2CCCC2)o1 do in these assays?
SSB-PriA inh: 60.9

How did COc1ccc(C(=O)Nc2ccc3c(=O)c4cccc(Cl)c4oc3c2)cc1 do in these assays?
SSB-PriA inh: -1.0

Results for COc1cc(/C=N/NC(=O)/C(=C\c2ccc3c(c2)OCO3)NC(=O)c2ccccc2)ccc1O ?
TcdB GH inh: 1.7; DUSP3 inh: 12.7; SARS 3CLpro inh-1: 12.9*; Vc quorum ag: inactive; CCHFV vOTU inh: 11.2; SARS 3CLpro inh-2: 2.5

Results for COc1ccccc1-c1ccc(N2CCN(C(=O)Nc3ccccc3)CC2)nn1 ?
SSB-PriA inh: -5.0

What do the screens show for `Cc1cccc(-c2sc(Nc3ccccc3)n[n+]2-c2ccc(F)cc2)c1`?
TcdB GH inh: 0.5; SSB-PriA inh: 2.1; DUSP3 inh: 16.6; SARS 3CLpro inh-1: 0.3; Vc quorum ag: inactive; CCHFV vOTU inh: 2.5

What do the screens show for `CC1CCCN(C(=S)Nc2ccc(Nc3ccccc3)cc2)C1` (stereo unspecified)?
TcdB GH inh: 0.8; SSB-PriA inh: 17.0; DUSP3 inh: 21.9; SARS 3CLpro inh-1: -5.6; Vc quorum ag: -0.7; CCHFV vOTU inh: -2.9

Results for C/C(Cn1nnc([N+](=O)[O-])n1)=N\NC(=O)c1ccc(Cl)c(Cl)c1 ?
TcdB GH inh: -0.6; DUSP3 inh: 13.6; SARS 3CLpro inh-1: 13.7*; Vc quorum ag: inactive; CCHFV vOTU inh: -11.1; SARS 3CLpro inh-2: 0.0

What do the screens show for `O=C(c1cc(=O)[nH]c2ccccc12)N1CCN(c2cccc(C(F)(F)F)c2)CC1`?
TcdB GH inh: 0.8; SSB-PriA inh: 0.3; DUSP3 inh: 5.3; SARS 3CLpro inh-1: 45.9*; Vc quorum ag: -0.5; CCHFV vOTU inh: -2.8; SARS 3CLpro inh-2: 44.3*

What do the screens show for `CCCc1c(C(=O)N/N=C/c2c(OC)ccc3ccccc23)nnn1-c1nonc1N`?
TcdB GH inh: 0.1; DUSP3 inh: 1.1; SARS 3CLpro inh-1: 14.0*; Vc quorum ag: -0.1; CCHFV vOTU inh: -2.1; SARS 3CLpro inh-2: 0.2

Results for CCn1nc(NS(=O)(=O)c2ccc([N+](=O)[O-])cc2)c2cc3cccc(C)c3nc21 ?
TcdB GH inh: 0.9; SSB-PriA inh: 16.4; DUSP3 inh: -3.0; SARS 3CLpro inh-1: 12.4*; Vc quorum ag: -0.7; CCHFV vOTU inh: 3.2; SARS 3CLpro inh-2: 5.2

What do the screens show for `O=C(COc1ccc(S(=O)(=O)N2CCCCC2)cc1)Nc1ccccc1F`?
TcdB GH inh: 1.5; SSB-PriA inh: 5.5; DUSP3 inh: 23.9; SARS 3CLpro inh-1: 12.3*; Vc quorum ag: -0.6; CCHFV vOTU inh: 16.9; SARS 3CLpro inh-2: -6.1

What do the screens show for `CC(=O)c1c(OC(=O)c2ccco2)c2ccccc2n1C`?
SSB-PriA inh: -2.0; DUSP3 inh: 6.0; SARS 3CLpro inh-1: 12.8*; Vc quorum ag: inactive; CCHFV vOTU inh: -4.2; SARS 3CLpro inh-2: 15.6*

How did O=C1C(C2=NC(c3ccccn3)C3C(=O)N(c4ccccc4)C(=O)C23)=C(O)c2ccccc21 (stereo unspecified) do in these assays?
TcdB GH inh: -7.4; SSB-PriA inh: -7.0; DUSP3 inh: -7.1; SARS 3CLpro inh-1: 80.4*; Vc quorum ag: -2.1; CCHFV vOTU inh: 16.4; SARS 3CLpro inh-2: 3.2

What do the screens show for `CC(C)(C)OC(=O)NCc1ccc(CNC(=O)c2[nH]cnc2C(=O)N[C@@H](Cc2ccccc2)C(=O)OCc2ccccc2)cc1`?
TcdB GH inh: 0.5; SSB-PriA inh: -8.9; DUSP3 inh: 24.4; SARS 3CLpro inh-1: 14.0*; Vc quorum ag: -2.8; CCHFV vOTU inh: 23.1; SARS 3CLpro inh-2: 7.6

What do the screens show for `O=C(c1ccc(NS(=O)(=O)c2ccc(F)cc2)cc1)N1CCOCC1`?
TcdB GH inh: -4.3; SSB-PriA inh: 2.6; Vc quorum ag: inactive; CCHFV vOTU inh: 33.1*

What do the screens show for `O=C(c1ccccc1F)N1CCN(c2cccc(C(F)(F)F)c2)CC1`?
SSB-PriA inh: -12.9; DUSP3 inh: 33.4; SARS 3CLpro inh-1: 0.9; Vc quorum ag: 0.7; CCHFV vOTU inh: 7.1

What do the screens show for `O=C(NCCc1ccsc1)c1cc2ccccc2s1`?
SSB-PriA inh: 2.0

How did O=C1OCC2OC(O)C(O)C(O)C2OC(=O)c2cc(O)c(O)c(O)c2-c2c(O)c(O)c3oc(=O)c4c(c(O)c(O)c5oc(=O)c2c3c54)-c2c1cc(O)c(O)c2O (stereo unspecified) do in these assays?
DUSP3 inh: 121.4*

What do the screens show for `c1ccc(C2Nc3ccccc3-c3nc4ccccc4n32)nc1` (stereo unspecified)?
SSB-PriA inh: 61.1*; DUSP3 inh: 16.3; SARS 3CLpro inh-1: -2.8; Vc quorum ag: -0.5; CCHFV vOTU inh: -169.1

Results for CC1(N2CCCCC2)C(=O)c2ccccc2C1=O ?
TcdB GH inh: 0.7; SSB-PriA inh: 3.0; DUSP3 inh: 7.3; SARS 3CLpro inh-1: -0.4; Vc quorum ag: -3.6; CCHFV vOTU inh: -6.5

How did COc1cccc(/C=N/NC(=S)Nc2cccnc2)c1 do in these assays?
TcdB GH inh: -0.6; DUSP3 inh: 16.9; SARS 3CLpro inh-1: 16.3*; Vc quorum ag: -0.2; CCHFV vOTU inh: -2.6; SARS 3CLpro inh-2: 18.0*

Results for Cn1c(=O)[nH]c(=S)c2nc(-c3ccc(F)cc3)cnc21 ?
SSB-PriA inh: 1.0

How did COc1ccc(CNC(=O)c2ccc(N3CCOCC3)c([N+](=O)[O-])c2)cc1 do in these assays?
TcdB GH inh: 0.3; SSB-PriA inh: 0.6; DUSP3 inh: 22.5; SARS 3CLpro inh-1: 1.1; Vc quorum ag: -0.1; CCHFV vOTU inh: -6.1

How did CNc1oc(-c2ccc(Cl)cc2)nc1P(=O)(c1ccccc1)c1ccccc1 do in these assays?
SSB-PriA inh: -17.1; DUSP3 inh: -3.3; SARS 3CLpro inh-1: 12.8*; Vc quorum ag: -3.2; CCHFV vOTU inh: 22.1; SARS 3CLpro inh-2: -1.4
